# Source: PubChem BioAssay
# Where “and” joins values, the source holds several entries; their conditions need not be identical. Equal values may be shown once. Calls of active or inactive are those of the source.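 The calls were made as follows, unless noted: active = normalized viability below 100% at a tested concentration; inactive = the rest.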
# Tests used:
# [1] = Wnt pathway potentiators raising nuclear beta-catenin – imaging, WNT3A-conditioned medium, mouse C2C12, NPC library, primary screen (AID 1117326; in the data active = nuclear beta-catenin stimulation mostly above about 4.2%, no sharp cut-off; inactive = mostly below about 10%); conditions: stronger effect = higher value
# [2] = stimulators of insulin release from INS-1E, primary screen, cell-based, 5 mM glucose, NPC library (AID 1117329;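 active = compound raises insulin release from rat beta cells at 5 mM glucose, no numeric limit stated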); conditions: rat INS-1E insulin secretion, at 10 µM, stronger effect = higher value
# [3] = growth inhibition of GSK3B-pretreated HCT116 cells – cell-based, CellTiter-Glo, 0.2 to 20 µM (AID 1117336;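 active = compounds lowering colon cancer cell viability after pretreatment blocking the GSK3B kinase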); conditions: HCT116 viability after GSK3B inhibitor, at 20 µM, stronger effect = higher value
# [4] = inhibition of endothelial tube formation, primary screen, imaging, VEGF stimulated, CD31 staining, tube area, NPC library (AID 1117340;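 active = compound that reduces growth-factor-driven endothelial tube area in a mixed cell culture, no cutoff stated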); conditions: VEGF-stimulated ADSC/ECFC co-culture, at 10 µM, stronger effect = higher value
# [5] = GLP1 release stimulators, primary, NCI-H716, NPC library (AID 1117341;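 active = compound raises GLP1 secretion from the human gut endocrine cells, with no numeric limit stated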); conditions: NCI-H716 cells, at 10 µM, stronger effect = higher value
# [6] = HCT116 colon cancer cell growth inhibition, primary screen, CellTiter-Glo luminescence, NPC library (AID 1117342;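 active = compounds that lower survival of HCT116 colon cancer cells in the luminescence readout, no numeric limit stated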); conditions: at 20 µM (top of the series)
# [7] = reduced SW480 viability measured with CellTiter-Glo, NPC library, primary (AID 1117343;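 active = compounds that lower viability of the colon cancer cells in the luminescence readout, with no numeric limit stated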); conditions: CellTiter-Glo luminescence; at 20 µM (top of the series) unless noted
# [8] = NPC library primary testing for decreased DLD-1 cell viability via CellTiter-Glo (AID 1117346;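 active = compounds that lower survival of DLD-1 colon cancer cells in the luminescence readout, no cutoff given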); conditions: DLD-1 viability, CellTiter-Glo luminescence; at 20 µM (top of the series)
# [9] = EMT-state selective cytotoxicity in co-culture – imaging, PC-3E GFP, TEM4-18 mCherry, primary screen (AID 1345086;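 active = compounds killing one labelled cell type while sparing the other, by normalised counts and ratio limits, not self-fluorescent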;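 also: cells exposed to compound for 72 h before imaging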;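 as to red/green cell ratio (normalised): normalised mesenchymal count divided by normalised epithelial count so high means epithelial killing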); conditions: PC-3E GFP / TEM4-18 mCherry co-culture, imaging cell counts, at 1 µM
# [10] = viability loss with induced miR-34 in A549 – imaging, A549 dox-inducible miR-34, nuclei and caspase counts, primary screen (AID 1347080;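 active = compounds whose cell count with miR-34 switched on is under 0.7 times the count with it off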); conditions: A549 miR-34 inducible, Hoechst nuclei count, 48 h
# [11] = MELAS cybrid and Rieske KO viability enhancers – cell-based, MELAS cybrids, Rieske KO mouse fibroblasts, CellTiter-Glo, primary screen (AID 1508586;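 active = mean z-score across replicates of 1.96 or higher in either the MELAS or the Rieske mutant cell line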;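 also: z relative to plate mean and SD of compound and empty wells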); conditions: low glucose
# [12] = drug combination growth inhibition, ovarian cancer – cell-based, oncology-focused library, rucaparib conditional, profiling panel (AID 1508598); conditions: patient-derived ovarian cancer cells, CellTiter-Glo viability, 144 h, stronger effect = lower value
# [13] = molecular target: NAD(+) hydrolase SARM1 (Homo sapiens) (UniProt Q6SZW1); assay: blocking NAD cleavage by SARM1 SAM-TIR – cell lysate, NAD-Glo luminescence (AID 1508614;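 active = compound whose remaining NAD level is above about 45 nM, limit read from the data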;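 also: higher remaining NAD means stronger inhibition of SARM1 NADase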); conditions: SAM-TIR HEK293T lysate NADase, at 1 µM, stronger effect = higher value
# [14] = growth inhibition, single agent or in combination, cell-based, chromothripsis tumors, cisplatin or BGB combos (AID 1671449; in the data active = inhibition above about 80%;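 also: cells exposed for 96 hours; 0% = vehicle DMSO and 100% = killing by high DMSO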); conditions: LFS_MB_P medulloblastoma cells
# [15] = growth inhibition, single agent and combos, cell-based, chromothripsis tumors, cisplatin or BGB combos (AID 1671450; in the data active = inhibition above about 80%;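 also: cells exposed to compound for four days; 0% = vehicle DMSO and 100% = cell killing by high DMSO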); conditions: HDN33 neuroblastoma cells, stronger effect = higher value
# [16] = growth inhibition, single agents and combos, ICB984, cell-based, cisplatin or BGB combos, synergistic combos for chromothripsis tumors (AID 1671451; call rule not given here;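 also: cells exposed for 96 hours before readout; 0% = vehicle DMSO and 100% = killing by high DMSO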); conditions: ICB984 medulloblastoma cells, drug combinations, stronger effect = higher value
# [17] = growth inhibition, single agents and combos, HTB85, cell-based, BGB or cisplatin IC20 combos, synergistic combos for chromothripsis tumors (AID 1671453; in the data active = inhibition above about 80%;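 also: cells exposed for 96 hours before readout; 0% = vehicle DMSO and 100% = high DMSO killing control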); conditions: HTB85 osteosarcoma cells, drug combinations, stronger effect = higher value
# [18] = growth inhibition, MDA-MB-436, cell-based, BGB or cisplatin combos, synergistic combos for chromothripsis tumors (AID 1671458; call rule not given here;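 also: cells exposed for 96 hours; 0% = vehicle DMSO and 100% = killing by high DMSO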); conditions: MDA-MB-436 breast carcinoma growth inhibition, drug combinations, stronger effect = higher value
# Sequence of NAD(+) hydrolase SARM1 (Homo sapiens) (Q6SZW1 whole entry, looked up): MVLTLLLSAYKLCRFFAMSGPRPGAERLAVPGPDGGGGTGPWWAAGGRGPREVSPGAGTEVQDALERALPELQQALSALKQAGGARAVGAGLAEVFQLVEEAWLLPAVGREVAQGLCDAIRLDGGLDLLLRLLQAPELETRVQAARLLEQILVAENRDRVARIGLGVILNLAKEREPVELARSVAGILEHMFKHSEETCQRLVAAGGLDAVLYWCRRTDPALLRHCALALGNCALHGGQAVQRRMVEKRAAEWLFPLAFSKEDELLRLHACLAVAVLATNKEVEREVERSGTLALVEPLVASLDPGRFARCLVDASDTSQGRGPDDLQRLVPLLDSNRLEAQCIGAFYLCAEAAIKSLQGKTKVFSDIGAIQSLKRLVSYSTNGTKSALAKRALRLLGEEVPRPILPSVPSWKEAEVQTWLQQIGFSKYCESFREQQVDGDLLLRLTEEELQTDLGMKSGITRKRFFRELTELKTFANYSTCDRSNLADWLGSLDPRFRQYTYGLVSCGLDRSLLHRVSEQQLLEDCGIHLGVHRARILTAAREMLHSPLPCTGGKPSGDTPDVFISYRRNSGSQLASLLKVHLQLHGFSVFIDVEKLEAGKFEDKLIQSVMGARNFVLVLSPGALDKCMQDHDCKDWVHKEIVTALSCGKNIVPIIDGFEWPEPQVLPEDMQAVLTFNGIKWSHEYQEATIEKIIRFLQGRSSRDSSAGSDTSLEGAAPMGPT
smiles,measurement,setting,value
O=C(CCCCCCC(=O)Nc1ccccc1)NO,nuclear beta-catenin stimulation,[1]; at 10 µM,7.6% (inactive)
same,nuclear beta-catenin stimulation,"[1]; stimulation, at 2 µM",7.1%
same,insulin secretion stimulation,[2],-1.2% (inactive)
same,viability decrease,[3],53.5% (active)
same,tube area decrease,[4],103% (active)
same,GLP1 secretion stimulation,[5],0.5% (inactive)
same,inhibition of viability,[6],108% (active)
same,viability decrease (inhibition),[7],110% (active)
same,viability decrease (inhibition),[8],58% (active)
same,red/green cell ratio (normalised),"[9]; actives lie on both sides, counts scaled to control wells, 1 = unselective",1.29 (inactive)
same,normalised cell number,[9]; measured here: epithelial PC-3E GFP cell survival,0.33
same,normalised cell number,[9]; measured here: mesenchymal TEM4-18 mCherry cell survival,0.42
same,fold change,"[10]; stronger effect = lower value, cell number ratio, induced over uninduced",1.09 (inactive) and 1.01 (inactive) and 0.979 (inactive)
same,fold change,[10]; measured here: relative caspase fold change +Dox/-Dox,0.756 and 1.04 and 1.07
same,cell count,"[10]; measured here: total cells with miR-34 induction, stronger effect = lower value",1690 and 5020 and 1390
same,cell count,[10]; measured here: total cells without miR-34 induction,1540 and 4980 and 1420
same,z-score,"[11]; MELAS cybrid survival, CellTiter-Glo 48 h, stronger effect = higher value",0.575 (inactive) and -2.2 (inactive)
same,z-score,"[11]; Rieske KO mouse fibroblast survival, CellTiter-Glo 72 h",0.979 and -1.4
same,viability,"[12]; at 0.000305 µM, OCI-C5x cells, with rucaparib 10 µM, 100% = cells with rucaparib alone",108% (inactive)
same,viability,"[12]; at 0.000305 µM, OCI-C5x cells, without rucaparib",108% (inactive)
same,viability,"[12]; at 0.000305 µM, OCI-P5x cells, with rucaparib 20 µM, 100% = cells with rucaparib alone",87.7% (active)
same,viability,"[12]; at 0.000305 µM, OCI-P5x cells, without rucaparib",91.8% (active)
same,viability,"[12]; at 0.00122 µM, OCI-C5x cells, with rucaparib 10 µM, 100% = cells with rucaparib alone",112% (inactive)
same,viability,"[12]; at 0.00122 µM, OCI-C5x cells, without rucaparib",106% (inactive)
same,viability,"[12]; at 0.00122 µM, OCI-P5x cells, with rucaparib 20 µM, 100% = cells with rucaparib alone",83% (active)
same,viability,"[12]; at 0.00122 µM, OCI-P5x cells, without rucaparib",97.1% (active)
same,viability,"[12]; at 0.00488 µM, OCI-C5x cells, with rucaparib 10 µM, 100% = cells with rucaparib alone",113% (inactive)
same,viability,"[12]; at 0.00488 µM, OCI-C5x cells, without rucaparib",110% (inactive)
same,viability,"[12]; at 0.00488 µM, OCI-P5x cells, with rucaparib 20 µM, 100% = cells with rucaparib alone",109% (inactive)
same,viability,"[12]; at 0.00488 µM, OCI-P5x cells, without rucaparib",96.9% (active)
same,viability,"[12]; at 0.0195 µM, OCI-C5x cells, with rucaparib 10 µM, 100% = cells with rucaparib alone",111% (inactive)
same,viability,"[12]; at 0.0195 µM, OCI-C5x cells, without rucaparib",114% (inactive)
same,viability,"[12]; at 0.0195 µM, OCI-P5x cells, with rucaparib 20 µM, 100% = cells with rucaparib alone",112% (inactive)
same,viability,"[12]; at 0.0195 µM, OCI-P5x cells, without rucaparib",93.3% (active)
same,viability,"[12]; at 0.0781 µM, OCI-C5x cells, with rucaparib 10 µM, 100% = cells with rucaparib alone",110% (inactive)
same,viability,"[12]; at 0.0781 µM, OCI-C5x cells, without rucaparib",108% (inactive)
same,viability,"[12]; at 0.0781 µM, OCI-P5x cells, with rucaparib 20 µM, 100% = cells with rucaparib alone",96.2% (active)
same,viability,"[12]; at 0.0781 µM, OCI-P5x cells, without rucaparib",83% (active)
same,viability,"[12]; at 0.313 µM, OCI-C5x cells, with rucaparib 10 µM, 100% = cells with rucaparib alone",57.7% (active)
same,viability,"[12]; at 0.313 µM, OCI-C5x cells, without rucaparib",57.4% (active)
same,viability,"[12]; at 0.313 µM, OCI-P5x cells, with rucaparib 20 µM, 100% = cells with rucaparib alone",61.2% (active)
same,viability,"[12]; at 0.313 µM, OCI-P5x cells, without rucaparib",46.1% (active)
same,viability,"[12]; at 1.25 µM, OCI-C5x cells, with rucaparib 10 µM, 100% = cells with rucaparib alone",73.9% (active)
same,viability,"[12]; at 1.25 µM, OCI-C5x cells, without rucaparib",52.8% (active)
same,viability,"[12]; at 1.25 µM, OCI-P5x cells, with rucaparib 20 µM, 100% = cells with rucaparib alone",65.9% (active)
same,viability,"[12]; at 1.25 µM, OCI-P5x cells, without rucaparib",55.9% (active)
same,viability,"[12]; at 5 µM, OCI-C5x cells, with rucaparib 10 µM, 100% = cells with rucaparib alone",8.43% (active)
same,viability,"[12]; at 5 µM, OCI-C5x cells, without rucaparib",7.74% (active)
same,viability,"[12]; at 5 µM, OCI-P5x cells, with rucaparib 20 µM, 100% = cells with rucaparib alone",8.03% (active)
same,viability,"[12]; at 5 µM, OCI-P5x cells, without rucaparib",14.8% (active)
same,remaining NAD,[13],10 nM (inactive)
same,inhibition,"[14]; at 0.5 µM, stronger effect = higher value",76.8% (inactive)
same,inhibition,"[14]; measured here: combination with BGB IC20, at 0.005 µM",-24%
same,inhibition,"[14]; measured here: combination with BGB IC40, at 0.005 µM",-25.1%
same,inhibition,"[14]; measured here: combination with BGB IC40, at 0.05 µM",-21.7%
same,inhibition,"[14]; measured here: combination with cisplatin, at 0.5 µM, stronger effect = higher value",48.5%
same,inhibition,"[14]; measured here: combination with cisplatin, at 5 µM, stronger effect = higher value",107%
same,inhibition,"[15]; BGB combo, at 5 µM",92.3%
same,inhibition,[15]; at 0.5 µM,20.4% (inactive)
same,inhibition,"[15]; cisplatin combo, at 5 µM",98%
same,inhibition,"[15]; measured here: with BGB IC20 combination, at 0.5 µM",5.45%
same,inhibition,"[15]; measured here: with cisplatin IC20 combination, at 0.5 µM",18.5%
same,inhibition,"[15]; single agent, at 5 µM",96.3%
same,inhibition,"[16]; BGB IC20 combo, at 0.005 µM",-9.97%
same,inhibition,"[16]; BGB IC40 combo, at 0.005 µM",-34%
same,inhibition,"[16]; BGB IC40 combo, at 0.05 µM",71.5%
same,inhibition,[16]; at 0.5 µM,-21.1% (inactive)
same,inhibition,"[16]; cisplatin combo, at 0.05 µM",70.7%
same,inhibition,"[16]; cisplatin combo, at 0.5 µM",-19.8%
same,inhibition,"[16]; cisplatin combo, at 5 µM",-86.6%
same,inhibition,"[16]; measured here: 5 uM single agent, at 5 µM",-52.1%
same,inhibition,[17]; at 0.5 µM,1.09% (inactive)
same,inhibition,"[17]; measured here: with BGB IC20, at 0.5 µM",-18.4%
same,inhibition,"[17]; measured here: with BGB IC20, at 5 µM",80.9%
same,inhibition,"[17]; measured here: with cisplatin IC20, at 0.5 µM",21.1%
same,inhibition,"[17]; measured here: with cisplatin IC20, at 5 µM",89.9%
same,inhibition,"[17]; single agent, at 5 µM",87.5%
same,inhibition,[18]; at 0.5 µM,-18.9% (inactive)
same,inhibition,"[18]; measured here: BGB combination, at 0.5 µM",-38.5%
same,inhibition,"[18]; measured here: BGB combination, at 5 µM",32%
same,inhibition,"[18]; measured here: cisplatin combination, at 0.5 µM",-20.9%
same,inhibition,"[18]; measured here: cisplatin combination, at 5 µM",36.6%
